Results on 9 molecules are retold here after PubChem BioAssay.

One test addresses Albumin (Bos taurus) (UniProt P02769). Put plainly: compounds binding labelled BSA control protein – biochemical, small-molecule microarray, Alexa647 label, 635/667 nm fluorescence, artefact control for SMM control protein annotation, profiling panel (AID 1118).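 Also: score merges 667 nm emission intensity and signal-to-noise per printed compound spot.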 To be noted: BSA-A647 binding, fluorescence 635 nm, higher = more signal.
Test [1] is described as follows: probe aXIP binding to arrayed compounds – biochemical, NeuroSMM set, 635/667 nm fluorescence, primary screen (AID 1119).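 Also: probe is the protein aXip251-270 applied at 1 µg/mL to compound-printed slides; binding of probe to printed compounds measured as 667 nm fluorescence plus signal to noise.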 The following applies: small-molecule microarray, higher = more signal, called active from +8 up or from −8 down.
The nature of test [2]: probe aNOTCH3 binding on compound microarray – biochemical, small-molecule microarray, 635/667 nm fluorescence, primary screen (AID 1120).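 Also: probe is a biotin-tagged antibody raised against NOTCH3 rather than NOTCH3 protein; score merges spot fluorescence near 667 nm with spot signal to noise.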 To be noted: higher = more signal.
Test [3] is described as follows: probe aNOTCH2 binding on compound microarray – biochemical, small-molecule microarray, 635/667 nm fluorescence, primary screen (AID 1121).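 Also: score merges feature fluorescence read at 667 nm with its signal to noise.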 To be noted: higher = more signal.
Test [4] has as its target Carbonic anhydrase 2 (Homo sapiens) (UniProt P00918). Put plainly: compounds binding carbonic anhydrase 2 – biochemical, small-molecule microarray, Alexa647-labelled CAII, profiling panel (AID 1122). To be noted: CAII-A647 binding fluorescence, higher = more signal.
Test [5] in a line: COS7 lysate on small-molecule microarray, probe aHis, 635 nm (AID 1123).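 Also: z-score combines 667nm fluorescence intensity with signal-to-noise per printed compound spot.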 The following applies: COS7 cell lysate, fluorescence, higher = more signal.
The nature of test [6]: probe aLAP1 signal on lysate-treated microarray – cell lysate, small-molecule microarray, COS7 lysate, primary screen (AID 1124).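 Also: lysate comes from COS7 cells expressing LAP1 and is applied at 0.3 µg/mL; score merges spot fluorescence near 667 nm with signal-to-noise over triplicate slides.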 To be noted: probe aLAP1, fluorescence, higher = more signal.
Another test concerns Sam68 (KHDRBS1). The test can be described thus: compounds binding KHDRBS1 protein – biochemical, small-molecule microarray, 635 nm fluorescence, primary screen (AID 1125).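 Also: score merges 667 nm channel intensity with signal to noise over triplicate slides.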 The following applies: higher = more signal.
Test [7] has as its system Chordin-like protein 2 (CHRDL2). Put plainly: compounds binding chordin-like 2 – biochemical, small-molecule microarray, 635 nm fluorescence, primary screen (AID 1126).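 Also: printed compound slides probed with Chrdl2 protein at 4 µg/mL for 1 h at 4 C; score merges 667 nm emission intensity with signal to noise over three replicate slides.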 The following applies: fluorescence 635 nm, higher = more signal.
Test [8] addresses Concanavalin-A (Canavalia ensiformis) (UniProt P02866). The test can be described thus: compounds binding concanavalin A lectin – biochemical, small-molecule microarray, Alexa647 label, 635 nm, artefact control for SMM control protein annotation, primary screen (AID 1127).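 Also: z combines 667 nm emission intensity with signal-to-noise across three replicate slides.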 The following applies: ConA-A647 binding fluorescence, higher = more signal.
A short description of test [9]: compounds binding Alexa647 anti-His antibody – biochemical, small-molecule microarray, 635 nm fluorescence, artefact control for SMM control protein annotation, primary screen (AID 1128).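 Also: score merges feature fluorescence with signal-to-noise for each printed compound spot.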 The following applies: higher = more signal.
Test [10] relates to Human papillomavirus type 1a E7 protein (residues 1-88). Put plainly: HPV1a E7 small-molecule binders, primary screen, biochemical, small-molecule microarray, residues 1-88, 635 nm (AID 1129). To be noted: small-molecule microarray binding, fluorescence 635 nm; higher = more signal.
Test [11] has as its target Focal adhesion kinase 1 (Homo sapiens) (UniProt Q05397). Put plainly: PTK2 protein binding on printed compound slides – biochemical, small-molecule microarray, 635/667 nm fluorescence, BSA, DTT, primary screen (AID 1130).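 Also: composite of spot emission at 667 nm and signal to noise over triplicate slides.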 The following applies: 635 nm fluorescence, higher = more signal.
For test [12], the system named is Fibrinogen (Alexa647-labelled). The test can be described thus: Alexa647-fibrinogen binding to printed small molecules – biochemical, small-molecule microarray, 635/667 nm fluorescence, artefact control for SMM control-protein annotation, profiling panel (AID 1131).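 Also: z-score merges 667 nm fluorescence with per-spot signal-to-noise over triplicate slides.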 The following applies: fibrinogen-A647 binding fluorescence, higher = more signal.
In test [13] the target is Follistatin (Homo sapiens) (UniProt P19883). The test can be described thus: FST protein binding to printed compounds – biochemical, small-molecule microarray, 635/667 nm fluorescence, primary screen (AID 1132). The following applies: 635 nm fluorescence, higher = more signal.
Sequence of Follistatin (Homo sapiens) (P19883 whole entry, looked up): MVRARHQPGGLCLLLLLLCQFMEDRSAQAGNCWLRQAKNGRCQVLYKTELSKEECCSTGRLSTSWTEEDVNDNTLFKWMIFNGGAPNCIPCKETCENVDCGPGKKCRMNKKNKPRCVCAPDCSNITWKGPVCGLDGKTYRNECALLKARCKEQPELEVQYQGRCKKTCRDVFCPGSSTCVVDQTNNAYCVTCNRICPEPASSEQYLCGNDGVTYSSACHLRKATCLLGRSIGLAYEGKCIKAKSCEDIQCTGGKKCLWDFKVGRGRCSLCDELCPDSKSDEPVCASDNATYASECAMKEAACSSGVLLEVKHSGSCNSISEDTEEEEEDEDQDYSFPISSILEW
Test [14] concerns the target Fibroblast growth factor 2 (Homo sapiens) (UniProt P09038). The test can be described thus: basic fibroblast growth factor binding to printed compounds – biochemical, small-molecule microarray, 635/667 nm fluorescence, primary screen (AID 1133). To be noted: FGF2, fluorescence 635/667, higher = more signal.
Test [15] in a line: JC-1 mitochondrial potential readout, lung cancer cells – cell-based, A549, JC-1 fluorescence, basal, 24 h, 100 nL, profiling panel (AID 1138).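 Also: A549 lung adenocarcinoma cells under basal conditions with no added stimulus; test concentration not given here.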 The following applies: higher = more signal.
For a further test, the system named is Lefty1. Put plainly: Lefty1 protein binding to printed compounds – biochemical, small-molecule microarray, 635/667 nm fluorescence, primary screen (AID 1139). The following applies: fluorescence 635/667, higher = more signal.
In test [16] the test system is wheat germ agglutinin (Triticum aestivum), Alexa647-labelled. The test can be described thus: Alexa647-WGA lectin binding to printed small molecules – biochemical, small-molecule microarray, 635/667 nm fluorescence, artefact control for SMM control-protein annotation, profiling panel (AID 1140).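 Also: score merges 667 nm feature emission with signal to noise over triplicate slides.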 To be noted: WGA-A647 binding, 635 nm fluorescence, higher = more signal.

For test [17], the target named is Luciferin 4-monooxygenase (Photinus pyralis) (UniProt P08659). Put plainly: inhibition of purified Photinus pyralis luciferase – biochemical, luminescence, purified enzyme, 2006 set, primary screen (AID 1141).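 Also: cell-free assay with purified firefly luciferase at 100 ng per well in PBS; test concentration not given here.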 To be noted: purified firefly luciferase, SteadyGlo luminescence, 30 min; higher = more signal, called active from +8 up or from −8 down.
Sequence of Luciferin 4-monooxygenase (Photinus pyralis) (P08659 whole entry, looked up): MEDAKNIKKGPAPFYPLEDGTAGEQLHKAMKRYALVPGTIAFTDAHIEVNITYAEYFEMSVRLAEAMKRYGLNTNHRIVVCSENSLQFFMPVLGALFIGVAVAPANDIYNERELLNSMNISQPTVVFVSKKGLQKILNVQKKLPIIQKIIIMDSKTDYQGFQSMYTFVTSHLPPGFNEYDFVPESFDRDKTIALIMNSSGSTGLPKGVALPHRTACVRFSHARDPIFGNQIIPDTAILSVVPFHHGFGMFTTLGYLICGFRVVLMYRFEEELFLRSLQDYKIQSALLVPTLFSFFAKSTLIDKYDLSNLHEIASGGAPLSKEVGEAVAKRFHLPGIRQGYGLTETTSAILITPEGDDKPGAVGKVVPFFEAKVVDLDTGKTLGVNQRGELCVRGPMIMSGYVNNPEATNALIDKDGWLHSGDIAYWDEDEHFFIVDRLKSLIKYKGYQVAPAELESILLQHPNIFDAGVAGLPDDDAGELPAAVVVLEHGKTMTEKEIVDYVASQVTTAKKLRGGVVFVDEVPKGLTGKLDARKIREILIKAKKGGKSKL

Active and inactive are the calls of the source.

Sequence of Concanavalin-A (Canavalia ensiformis) (P02866 whole entry, looked up): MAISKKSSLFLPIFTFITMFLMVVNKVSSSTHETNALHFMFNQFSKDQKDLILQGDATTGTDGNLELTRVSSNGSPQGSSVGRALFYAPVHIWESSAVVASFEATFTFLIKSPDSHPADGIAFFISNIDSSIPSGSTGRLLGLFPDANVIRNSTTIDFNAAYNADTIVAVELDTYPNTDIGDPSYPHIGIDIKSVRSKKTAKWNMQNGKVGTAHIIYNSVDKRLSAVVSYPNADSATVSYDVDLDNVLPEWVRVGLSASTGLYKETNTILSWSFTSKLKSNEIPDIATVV
Sequence of Focal adhesion kinase 1 (Homo sapiens) (Q05397 whole entry, looked up): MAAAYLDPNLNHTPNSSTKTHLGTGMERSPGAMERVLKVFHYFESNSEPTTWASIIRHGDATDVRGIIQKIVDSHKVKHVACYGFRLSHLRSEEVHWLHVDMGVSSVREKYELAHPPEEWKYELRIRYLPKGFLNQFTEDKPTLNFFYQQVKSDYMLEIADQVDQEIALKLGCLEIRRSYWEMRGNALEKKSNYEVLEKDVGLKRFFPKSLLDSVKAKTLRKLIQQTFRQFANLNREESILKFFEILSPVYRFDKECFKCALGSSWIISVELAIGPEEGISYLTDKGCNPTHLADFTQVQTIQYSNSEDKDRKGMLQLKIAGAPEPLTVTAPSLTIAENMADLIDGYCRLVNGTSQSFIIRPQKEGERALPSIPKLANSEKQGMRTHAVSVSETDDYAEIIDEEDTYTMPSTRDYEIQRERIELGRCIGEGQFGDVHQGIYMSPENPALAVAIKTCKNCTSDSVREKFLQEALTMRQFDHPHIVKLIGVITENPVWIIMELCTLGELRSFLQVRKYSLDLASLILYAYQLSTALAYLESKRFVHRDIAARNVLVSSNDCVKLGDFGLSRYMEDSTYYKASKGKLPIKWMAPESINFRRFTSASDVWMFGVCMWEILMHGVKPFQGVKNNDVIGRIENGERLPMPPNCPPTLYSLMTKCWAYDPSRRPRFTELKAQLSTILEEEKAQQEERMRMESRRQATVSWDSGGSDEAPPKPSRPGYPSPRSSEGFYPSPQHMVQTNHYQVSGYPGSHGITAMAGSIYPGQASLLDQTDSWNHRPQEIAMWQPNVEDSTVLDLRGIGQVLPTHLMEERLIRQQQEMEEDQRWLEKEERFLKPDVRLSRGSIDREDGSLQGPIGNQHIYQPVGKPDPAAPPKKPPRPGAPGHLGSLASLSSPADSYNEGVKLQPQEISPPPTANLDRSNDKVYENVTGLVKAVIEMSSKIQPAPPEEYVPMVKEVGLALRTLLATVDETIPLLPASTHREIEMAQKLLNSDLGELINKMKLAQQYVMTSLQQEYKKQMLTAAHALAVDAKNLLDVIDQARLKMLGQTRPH
Sequence of Albumin (Bos taurus) (P02769 whole entry, looked up): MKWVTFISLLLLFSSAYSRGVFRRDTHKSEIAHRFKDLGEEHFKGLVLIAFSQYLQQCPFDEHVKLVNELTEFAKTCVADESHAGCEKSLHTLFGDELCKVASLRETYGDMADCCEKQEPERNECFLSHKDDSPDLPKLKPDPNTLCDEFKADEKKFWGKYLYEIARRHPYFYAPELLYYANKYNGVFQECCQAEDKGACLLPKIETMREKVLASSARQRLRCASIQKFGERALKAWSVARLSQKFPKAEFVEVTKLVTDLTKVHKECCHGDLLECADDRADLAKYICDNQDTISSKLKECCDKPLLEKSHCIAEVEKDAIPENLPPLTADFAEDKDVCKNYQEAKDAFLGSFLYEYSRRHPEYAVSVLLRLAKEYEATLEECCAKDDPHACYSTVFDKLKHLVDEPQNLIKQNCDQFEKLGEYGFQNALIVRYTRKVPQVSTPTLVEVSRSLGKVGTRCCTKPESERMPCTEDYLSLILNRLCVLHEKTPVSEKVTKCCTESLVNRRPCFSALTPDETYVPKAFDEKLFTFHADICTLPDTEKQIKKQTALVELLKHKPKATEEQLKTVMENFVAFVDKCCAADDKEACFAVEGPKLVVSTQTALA
Sequence of Fibroblast growth factor 2 (Homo sapiens) (P09038 whole entry, looked up): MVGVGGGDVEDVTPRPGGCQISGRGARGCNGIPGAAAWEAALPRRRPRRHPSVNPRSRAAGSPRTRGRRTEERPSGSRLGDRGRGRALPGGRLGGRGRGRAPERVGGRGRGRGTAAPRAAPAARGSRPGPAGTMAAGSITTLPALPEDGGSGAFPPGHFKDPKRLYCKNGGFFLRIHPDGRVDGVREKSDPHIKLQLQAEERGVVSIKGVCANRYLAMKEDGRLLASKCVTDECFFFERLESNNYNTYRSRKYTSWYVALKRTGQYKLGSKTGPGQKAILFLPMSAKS

`C/C=C\[C@@H](NCc1ccccc1Br)[C@@H](O)Cc1ccccc1`: the composite z-score was 0.099 with Albumin (Bos taurus); -0.221 in test [2]; -0.13 in [3]; -0.263 in test [4]; -0.103 in test [5]; -0.0543 in test [6]. Further, the composite z-score with Sam68 (KHDRBS1) is -0.636; in [7], -1.02; in test [8], -0.342; in test [9], -0.13; in test [10], -0.469; in [11] it was -0.119. Further, the composite z-score in test [12] is -0.641; in [13], -0.604; in test [14] it was -1.4; in the test with Lefty1, -0.972; in test [16], -0.819. Moreover, the composite Z-score in [1] is 0.168 (inactive). Also, the values for the z-score in test [15] and in [17] were -1.4 and 0.979 (inactive), respectively.
In the case of `CC(=O)OC[C@H]1O[C@@H](ON=C(C)CCN2CCc3nc(-c4ccccc4)c(-c4ccccc4)cc3C2)[C@H](OC(C)=O)[C@@H](OC(C)=O)[C@@H]1OC(C)=O`, the composite z-score was 0.507 with Albumin (Bos taurus); 0.12 in test [2]; -0.156 in test [3]; 0.16 in [4]; 0.614 in [5]; 0.717 in test [6]. For the same molecule, the composite z-score is 1.3 with Sam68 (KHDRBS1); 0.346 in test [7]; 0.878 in test [8]; -0.116 in test [9]; 1.11 in [10]; 0.276 in test [11]. In addition, the composite z-score is 0.867 in [12]; 0.992 in test [13]; 1.19 in test [14]; 0.699 in the test on Lefty1; 0.491 in test [16]. Also, in test [1], the composite Z-score is -0.0295 (inactive). Further, the z-score in test [15] is 1.13; in test [17], 0.93 (inactive).
On to `COCCOC(=O)N1C(=O)[C@@]2(c3cc(C#CCNC(N)=O)ccc31)[C@H](c1ccccc1OCCO)N1[C@H](c3ccccc3)[C@H](c3ccccc3)OC(=O)[C@H]1[C@@H]2C(=O)N1CCN(c2ncccn2)CC1`, for which the composite z-score is 0.583 with Albumin (Bos taurus); 0.169 in test [2]; -0.0028 in test [3]; 0.537 in test [4]; 1.92 in test [5]; 0.579 in [6]. Further, the composite z-score in the test on Sam68 (KHDRBS1) is 1.32; in [7], -0.119; in test [8], 1.06; in [9], 1.94; in [10], 0.74; in test [11], 0.491. Moreover, the composite z-score in test [12] stood at 0.714; in test [13], 0.705; in test [14] it was 1.55; in the test on Lefty1, 0.296; in [16], 0.727. Moreover, in test [1], the composite Z-score is 0.339 (inactive). Also, the z-score in test [15] was -1.08; in test [17] it was -1.9 (inactive).
In the case of `CC(C)[C@@H](OCc1ccccc1)[C@H](C)C=NOC[C@@H](C)[C@H](OCc1ccccc1)C(C)C`, the composite z-score with Albumin (Bos taurus) was -0.248; in [2], -0.0111; in test [3], -0.126; in [4] it was -0.265; in test [5] it was -0.393; in [6], -0.0427. For the same molecule, the composite z-score with Sam68 (KHDRBS1) is -0.24; in test [7], 0.457; in [8], 0.31; in test [9], 0.0377; in [10] it was 0.289; in test [11], 0.121. For the same molecule, the composite z-score is -0.0745 in [12]; 0.426 in test [13]; 0.139 in test [14]; 0.595 in the test on Lefty1; -0.0388 in test [16]. In test [1], the composite Z-score is -0.161 (inactive). Further, the results for the z-score in test [15] and in [17] were -0.753 and -0.11 (inactive), respectively.
With `CC(=O)OC[C@H]1O[C@H](CC=NOC[C@@H](C)[C@H](OCc2ccccc2)C(C)C)C=C[C@@H]1OC(C)=O`, the composite z-score is -0.428 with Albumin (Bos taurus); -0.0773 in [2]; -0.11 in test [3]; -0.253 in [4]; 0.043 in test [5]; -0.223 in test [6]. Moreover, the composite z-score is 0.377 in the test on Sam68 (KHDRBS1); 0.186 in test [7]; -0.182 in test [8]; -1.2 in test [9]; 0.284 in test [10]; -0.351 in test [11]. For the same molecule, the composite z-score was -0.344 in test [12]; 0.264 in test [13]; 0.155 in test [14]; 0.752 with Lefty1; -0.21 in [16]. In test [1], the composite Z-score is 0.156 (inactive). The z-score was -1.02 in test [15] and 1.34 (inactive) in test [17].
For `CCCC[C@H]1OB(O)C[C@H]2C1=C(C)C[C@H]1C(=O)N(C)C(=O)[C@H]12`, the composite z-score in the test with Albumin (Bos taurus) was 0.748; in test [2], 0.16; in test [3], -0.117; in [4], 0.328; in test [5] it was 0.326; in [6], 0.308. For the same molecule, the composite z-score is 1.08 in the test with Sam68 (KHDRBS1); 0.311 in [7]; 0.321 in [8]; -0.0755 in test [9]; 0.739 in test [10]; 0.248 in [11]. In addition, the composite z-score in [12] was found to be 0.615; in test [13] it was 0.931; in test [14], 1.31; with Lefty1, 0.794; in [16] it was 0.556. Besides, the composite Z-score in test [1] is 0.506 (inactive). Moreover, the figures for the z-score in test [15] and in test [17] were 0.445 and -0.769 (inactive), respectively.
Regarding `COC(=O)[C@@H]1CC[C@H](C)[C@@H](c2ccc(C)cc2)N1C(=O)c1ccc(C=NOC(C)CN2CCCCc3nc(C)c(C)cc32)cc1` (stereo not given in full), the composite z-score with Albumin (Bos taurus) is 0.594; in [2] it was 0.0916; in [3], -0.0707; in [4], -0.0862; in test [5] it was 0.125; in test [6], 0.388. For the same molecule, the composite z-score with Sam68 (KHDRBS1) is 0.0689; in test [7], 0.62; in test [8] it was 0.951; in test [9], 0.444; in [10] it was -0.732; in [11], 0.0369. The composite z-score in test [12] is 0.469; in test [13] it was 0.114; in test [14] it was 0.222; in the test on Lefty1, 0.847; in test [16] it was 0.0329. The composite Z-score in test [1] was -0.317 (inactive). Besides, the z-score was 2.32 in test [15] and 0.662 (inactive) in test [17].
As to `COC(=O)[C@H](C)NC(=O)CCC1CC(OC(=O)NCc2ccc3c(c2)OCO3)CC2(CCCC(COC(=O)NCCOc3ccccc3)O2)O1` (stereo not given in full), the composite z-score with Albumin (Bos taurus) is 0.469; in test [2], 0.14; in [3], -0.0889; in test [4], 0.356; in test [5], 0.508; in test [6] it was 0.114. Also, the composite z-score with Sam68 (KHDRBS1) stood at 1.3; in test [7], 0.344; in test [8] it was 0.906; in test [9] it was 0.486; in test [10] it was 1.15; in [11], 0.0281. In addition, the composite z-score worked out at 0.59 in test [12]; 0.463 in test [13]; 1.09 in test [14]; 0.735 with Lefty1; 0.262 in test [16]. The composite Z-score in test [1] is 0.794 (inactive). For the same molecule, the z-score was 1.09 in test [15] and -0.314 (inactive) in test [17].
Turning to `CN(C)c1ccc(C(O)C2C=CC3C(=O)N(c4ccccc4)C(=O)C3N2Nc2ccccc2F)cc1` (stereo not given), the composite z-score is 0.62 in the test with Albumin (Bos taurus); 0.134 in [2]; 0.0605 in test [3]; 0.522 in test [4]; 1.11 in [5]; -0.301 in test [6]. For the same molecule, the composite z-score was 0.87 in the test on Sam68 (KHDRBS1); -0.371 in test [7]; 0.676 in [8]; 1.68 in test [9]; 1.24 in [10]; 0.0651 in [11]. Moreover, the composite z-score in test [12] is 0.793; in test [13] it was 0.404; in test [14] it was -0.872; with Lefty1 it was 0.0136; in test [16], 0.792. Besides, the composite Z-score in test [1] was -0.122 (inactive). In addition, the z-score in test [15] was -1.06; in test [17], -0.484 (inactive).
